Source: PubChem BioAssay (NCATS)
Results filed as inconclusive are left out. A call without a number means that no potency is given here. The source made the active and inactive calls. The call rests on the fitted dose curve; in most records, active means well fitted curve in the direction sought with a large enough effect; inconclusive means small, poorly fitted or top-dose-only effect, or another doubt; inactive means no such curve, though single readings can be large; an effect the other way counts as inactive or inconclusive.

Key:
[1] = biological target: Aldehyde dehydrogenase, mitochondrial (Homo sapiens) (UniProt P05091); assay: qHTS for Inhibitors of the Aldehyde Dehydrogenase Family (ALDH2) Primary screen (AID 2061308); further: nearly all actives have a fitted effect of over 55% in size
[2] = biological target: Retinaldehyde dehydrogenase 3 (Homo sapiens) (UniProt P47895); assay: qHTS for Inhibitors of the Aldehyde Dehydrogenase Family (ALDH1A3) Primary screen (AID 2061315)

| SMILES | Potency [1] | Potency [2] |
| --- | --- | --- |
| CCCn1c(-c2ccc(F)cc2)nc2c(NCCCCN(CC)CC)nc(C)nc21 | inactive | inactive |
| Cc1ccc(OCCn2c(CCNC(=O)c3ccc[nH]3)nc3ccccc32)cc1 | inactive | inactive |
| CCOc1ccc(CCNC(=O)c2cnon2)cc1OCC | inactive | inactive |
| Cc1ccc(-c2cc(C(=O)NCc3ccc(S(C)(=O)=O)cc3)c3ccccc3n2)cc1C | inactive | inactive |
| Cc1cccc(CNc2ccnc(-c3ccccc3F)n2)c1 | inactive | inactive |
| Cc1cc(N[S+](=O)([O-])c2ccc(NC(=O)Cc3ccc(Cl)nc3)cc2)no1 | inactive | inactive |
| CCC(=O)NC(c1ccco1)c1cc([N+](=O)[O-])c2cccnc2c1O (configuration not stated) | inactive | inactive |
| COc1ccc2c(c1)C=C1Cn3c-2c(C2CCCCC2)c2ccc(cc23)C(=O)NS(=O)(=O)N(C)CCOCCN(C)C1=O | inactive | inactive |
| CCOc1ccc(CCNC(=O)c2cccs2)cc1OCC | inactive | inactive |
| Cc1ccc(NS(=O)(=O)c2cc3c(cc2C)OCC(=O)N3)cc1C | inactive | inactive |
| O=C(O)c1ccccc1-c1noc(-c2ccccc2F)n1 | inactive | inactive |
| O=C(Cn1cc(CNC(=O)c2ccccc2)nn1)Nc1cc(C(F)(F)F)ccc1Cl | inactive | inactive |
| O=C(Nc1ccc(Cl)c(Cl)c1)Nc1nnc(Br)s1 | inactive | inactive |
| Cc1ccc(S(=O)(=O)Nc2ccccc2C(=O)Nc2ccc(-c3ccccc3)cn2)cc1 | inactive | inactive |
| Cc1cc(C)n2ncc(C(=O)NC3CCCCC3)c2n1 | inactive | inactive |
| COc1ccc(NC(=O)CN2C(=O)N/C(=C\c3cccn3-c3ccc(C(=O)NC#N)cc3)C2=O)cc1 | inactive | inactive |
